For three compounds, outcome and AC50 results are on record in PubChem BioAssay (EPA / NIEHS).

Common to all, as to details: mRNA level, 48 h; actives raise or lower the signal
Read-out in assay [1]: Bcl-2 (BID) gene, BID (gene 637)
Put plainly: LTEA_HepaRG_BID: Life Technologies and Expression Analysis (LTEA) Assay for Bcl-2 (BID) gene using HepaRG (AID 2283476). The method in brief:
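Gene expression by qRT-PCR in HepaRG cells after 48 h exposure, duplicate wells, eight half-log concentrations topping at 100 uM in 0.5% DMSO. Normalized to ACTB, GAPDH, POLR2A; bidirectional fitting relative to DMSO.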

Read-out in assay [2]: Caspase-3 (Homo sapiens) (UniProt P42574)
Put plainly: LTEA_HepaRG_CASP3: Life Technologies and Expression Analysis (LTEA) Assay for cysteine-aspartic acid protease (CASP3) using HepaRG (AID 2283477). In a few lines: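 In HepaRG liver cells dosed for 48 h at up to 100 uM (eight-point, duplicate), CASP3 expression changes are scored by qRT-PCR. Activity is fitted in both directions with 0.5% DMSO as baseline.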

Read-out in assay [3]: Cytochrome P450 (CYP24A1), CYP24A1 (gene 1591)
As to the kind of experiment: LTEA_HepaRG_CYP24A1: Life Technologies and Expression Analysis (LTEA) Assay for Cytochrome P450 (CYP24A1) using HepaRG (AID 2283478). The method in brief:
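Human liver HepaRG cultures receive each chemical for 48 h across an eight-point half-log series topping at 100 uM in 0.5% DMSO. Induction or suppression of CYP24A1 mRNA is scored relative to vehicle after housekeeping-gene normalization.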

Read-out in assay [4]: Cytochrome P450 (CYP1A2), CYP1A2 (gene 1544)
Put plainly: LTEA_HepaRG_CYP1A2: Life Technologies and Expression Analysis (LTEA) Assay for Cytochrome P450 (CYP1A2) using HepaRG (AID 2283479). In a few lines: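 Assesses CYP1A2 mRNA in human HepaRG liver cells after 48 h chemical exposure at up to 100 uM. Values come from qRT-PCR with bidirectional curve fitting relative to DMSO.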

Read-out in assay [5]: cysteine-aspartic acid protease (CASP8), CASP8 (gene 841)
Put plainly: LTEA_HepaRG_CASP8: Life Technologies and Expression Analysis (LTEA) Assay for cysteine-aspartic acid protease (CASP8) using HepaRG (AID 2283480). The method in brief:
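Differentiated HepaRG cells in serum-free induction medium, 48 h exposure, eight-point half-log series from 100 uM in 0.5% DMSO, duplicates. CASP8 mRNA by qRT-PCR, normalized to ACTB, GAPDH, POLR2A; bidirectional fit versus DMSO.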

Read-out in assay [6]: Cytochrome P450 (CYP2B6), CYP2B6 (gene 1555)
Put plainly: LTEA_HepaRG_CYP2B6: Life Technologies and Expression Analysis (LTEA) Assay for Cytochrome P450 (CYP2B6) using HepaRG (AID 2283481). The method in brief:
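Using 48 h treatment of HepaRG cells in serum-free induction medium, concentrations spanned half-log steps from 100 uM in 0.5% DMSO vehicle. CYP2B6 mRNA induction or loss is scored by qRT-PCR against DMSO.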

Read-out in assay [7]: Cytochrome P450 2C19 (Homo sapiens) (UniProt P33261)
As to the kind of experiment: LTEA_HepaRG_CYP2C19: Life Technologies and Expression Analysis (LTEA) Assay for CYP2C19 using HepaRG (AID 2283482). In a few lines:
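Human HepaRG liver cells received test chemicals for 48 h (highest 100 uM, half-log dilutions in 0.5% DMSO). CYP2C19 mRNA induction or loss is read by multiplexed qRT-PCR and fitted in both directions versus vehicle.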

Read-out in assay [8]: CYP2C8 (gene 1558)
As to the kind of experiment: LTEA_HepaRG_CYP2C8: Life Technologies and Expression Analysis (LTEA) Assay for CYP2C8 using HepaRG (AID 2283483). In a few lines: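 Differentiated HepaRG cells in serum-free induction medium exposed 48 h in duplicate to 8 half-log concentrations from 100 uM in 0.5% DMSO. CYP2C8 mRNA by qRT-PCR normalized to ACTB, GAPDH, POLR2A; bidirectional fit versus DMSO.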

Read-out in assay [9]: CYP2C9 (gene 1559)
Put plainly: LTEA_HepaRG_CYP2C9: Life Technologies and Expression Analysis (LTEA) Assay for CYP2C9 using HepaRG (AID 2283484). In a few lines: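 Differentiated human HepaRG cells in serum-free induction medium were exposed 48 h to chemicals in 8-point half-log series from 100 uM (0.5% DMSO), in duplicate. CYP2C9 mRNA was measured by qRT-PCR, normalized to ACTB/GAPDH/POLR2A, with bidirectional fitting versus DMSO.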

Read-out in assay [10]: CYP2E1 (gene 1571)
As to the kind of experiment: LTEA_HepaRG_CYP2E1: Life Technologies and Expression Analysis (LTEA) Assay for CYP2E1 using HepaRG (AID 2283485). In a few lines: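 HepaRG cells, plated 48 h, then exposed 48 h in serum-free induction medium to eight half-log concentrations from 100 uM in 0.5% DMSO, duplicate. CYP2E1 mRNA by qRT-PCR, normalized to ACTB/GAPDH/POLR2A; bidirectional fit versus DMSO.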

Read-out in assay [11]: CYP4A11 (gene 1579)
Put plainly: LTEA_HepaRG_CYP4A11: Life Technologies and Expression Analysis (LTEA) Assay for CYP4A11 using HepaRG (AID 2283486). In a few lines: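 Readout is CYP4A11 mRNA induction or suppression (qRT-PCR, ACTB/GAPDH/POLR2A normalization) in human HepaRG cells after 48 h chemical treatment, concentrations to 100 uM in 0.5% DMSO, fitted bidirectionally against vehicle.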

Read-out in assay [12]: Cytochrome P450 3A4 (Homo sapiens) (UniProt P08684)
Put plainly: LTEA_HepaRG_CYP3A4: Life Technologies and Expression Analysis (LTEA) Assay for CYP3A4 using HepaRG (AID 2283487). The method in brief:
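In a human hepatic line (HepaRG), duplicate wells were treated 48 h with up to 100 uM chemical in half-log dilutions. Endpoint: CYP3A4 mRNA induction or loss relative to 0.5% DMSO vehicle, by qRT-PCR.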

Read-out in assay [13]: DNA damage-inducible transcript 3 (DDIT3), DDIT3 (gene 1649)
Put plainly: LTEA_HepaRG_DDIT3: Life Technologies and Expression Analysis (LTEA) Assay for DNA damage-inducible transcript 3 (DDIT3) using HepaRG (AID 2283488). In a few lines:
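HepaRG cells, 48 h after plating, exposed 48 h in serum-free induction medium to 8 half-log concentrations up to 100 uM in 0.5% DMSO, in duplicate. DDIT3 mRNA measured by TaqMan qRT-PCR, normalized to ACTB, GAPDH and POLR2A. Fitted bidirectionally against DMSO.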

Read-out in assay [14]: Pro-epidermal growth factor (Homo sapiens) (UniProt P01133)
Put plainly: LTEA_HepaRG_EGF: Life Technologies and Expression Analysis (LTEA) Assay for Epidermal growth factor (EGF) using HepaRG (AID 2283489). The method in brief: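 EGF expression changes in human HepaRG cells are scored by bidirectional fitting relative to 0.5% DMSO controls. Chemicals are tested at eight half-log concentrations up to 100 uM for 48 h in serum-free induction medium.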

Read-out in assay [15]: Ezrin (EZR), EZR (gene 7430)
As to the kind of experiment: LTEA_HepaRG_EZR: Life Technologies and Expression Analysis (LTEA) Assay for Ezrin (EZR) using HepaRG (AID 2283491). The method in brief: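 Gain or loss of EZR mRNA is scored relative to 0.5% DMSO in human HepaRG cultures treated 48 h with test chemicals in duplicate, eight half-log concentrations from 100 uM.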

Read-out in assay [16]: Cytochrome P450 3A7 (Homo sapiens) (UniProt P24462)
As to the kind of experiment: LTEA_HepaRG_CYP3A7: Life Technologies and Expression Analysis (LTEA) Assay for CYP3A7 using HepaRG (AID 2283492). In a few lines: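 Cells were thawed, plated, cultured 48 h, then treated for a further 48 h with chemicals (eight-point half-log series from 100 uM, 0.5% DMSO). RNA was isolated and CYP3A7 expression quantified by qRT-PCR normalised to ACTB, GAPDH and POLR2A.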

Read-out in assay [17]: CYP3A5 (gene 1577)
Put plainly: LTEA_HepaRG_CYP3A5: Life Technologies and Expression Analysis (LTEA) Assay for CYP3A5 using HepaRG (AID 2283493). The method in brief: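 HepaRG cells, plated 48 h then in serum-free induction medium, dosed in duplicate for 48 h with eight half-log concentrations up to 100 uM in 0.5% DMSO. Gene mRNA by Fluidigm TaqMan qRT-PCR, normalized to ACTB, GAPDH, POLR2A.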

Read-out in assay [18]: Fatty Acid-Binding Protein 1 (FABP1), FABP1 (gene 2168)
Put plainly: LTEA_HepaRG_FABP1: Life Technologies and Expression Analysis (LTEA) Assay for Fatty Acid-Binding Protein 1 (FABP1) using HepaRG (AID 2283494). The method in brief: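 Differentiated human HepaRG cells exposed 48 h in serum-free induction medium to eight half-log concentrations up to 100 uM (0.5% DMSO), duplicate. FABP1 mRNA by qRT-PCR, normalised to ACTB, GAPDH, POLR2A; bidirectional fitting against DMSO.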

Read-out in assay [19]: Cytochrome P450 4A22 (Homo sapiens) (UniProt Q5TCH4)
Put plainly: LTEA_HepaRG_CYP4A22: Life Technologies and Expression Analysis (LTEA) Assay for Cytochrome P450 4A22 (CYP4A22) using HepaRG (AID 2283495). The method in brief: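 Cryopreserved HepaRG cells, plated and cultured 48 h, then switched to serum-free induction medium and treated 48 h (duplicates, up to 100 uM, half-log steps, 0.5% DMSO). Expression change of CYP4A22 was fitted bidirectionally against vehicle.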

Read-out in assay [20]: Early growth response protein 1 (EGR1) transcription factor, EGR1 (gene 1958)
As to the kind of experiment: LTEA_HepaRG_EGR1: Life Technologies and Expression Analysis (LTEA) Assay for Early growth response protein 1 (EGR1) transcription factor using HepaRG (AID 2283490). In a few lines: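 Differentiated HepaRG cells in serum-free induction medium exposed 48 hours, duplicate, to 8 half-log concentrations up to 100 uM in 0.5% DMSO. EGR1 mRNA measured by TaqMan qRT-PCR, normalized to ACTB, GAPDH, POLR2A; bidirectional fit versus DMSO.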

Calls of active or inactive are those of the source. Rule for the calls: active = hit-call score of the fitted dose curve at least 0.9, where 1 is the maximum; inactive = score below 0.9.

Chain of Cytochrome P450 2C19 (Homo sapiens) (P33261 whole entry, looked up): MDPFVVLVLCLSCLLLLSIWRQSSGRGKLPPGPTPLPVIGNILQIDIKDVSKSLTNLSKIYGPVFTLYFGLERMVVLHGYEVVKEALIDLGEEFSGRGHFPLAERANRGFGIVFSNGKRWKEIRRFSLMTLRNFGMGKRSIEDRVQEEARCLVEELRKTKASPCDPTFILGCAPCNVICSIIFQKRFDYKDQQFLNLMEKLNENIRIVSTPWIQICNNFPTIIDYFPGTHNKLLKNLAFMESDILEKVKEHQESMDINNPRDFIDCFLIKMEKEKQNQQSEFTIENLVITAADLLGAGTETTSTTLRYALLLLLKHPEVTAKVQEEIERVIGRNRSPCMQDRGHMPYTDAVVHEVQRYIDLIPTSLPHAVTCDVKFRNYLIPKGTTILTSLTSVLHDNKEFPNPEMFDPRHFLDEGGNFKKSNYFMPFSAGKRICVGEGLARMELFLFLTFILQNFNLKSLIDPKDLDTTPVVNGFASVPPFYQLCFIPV
Chain of Cytochrome P450 3A4 (Homo sapiens) (P08684 whole entry, looked up): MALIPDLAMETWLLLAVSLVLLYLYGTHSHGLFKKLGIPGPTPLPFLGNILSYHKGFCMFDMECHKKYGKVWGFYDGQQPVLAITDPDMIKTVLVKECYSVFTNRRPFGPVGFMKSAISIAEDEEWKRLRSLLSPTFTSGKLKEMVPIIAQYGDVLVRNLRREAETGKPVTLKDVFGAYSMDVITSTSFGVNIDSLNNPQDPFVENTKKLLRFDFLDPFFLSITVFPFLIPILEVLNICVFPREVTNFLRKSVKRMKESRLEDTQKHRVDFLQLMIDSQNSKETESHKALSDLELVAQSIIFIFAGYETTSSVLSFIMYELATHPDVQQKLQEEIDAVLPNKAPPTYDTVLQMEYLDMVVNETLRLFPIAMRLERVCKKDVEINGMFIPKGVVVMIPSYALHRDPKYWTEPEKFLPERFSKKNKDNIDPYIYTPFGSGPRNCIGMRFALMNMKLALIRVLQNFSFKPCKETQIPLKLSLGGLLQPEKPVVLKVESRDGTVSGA
Chain of Caspase-3 (Homo sapiens) (P42574 whole entry, looked up): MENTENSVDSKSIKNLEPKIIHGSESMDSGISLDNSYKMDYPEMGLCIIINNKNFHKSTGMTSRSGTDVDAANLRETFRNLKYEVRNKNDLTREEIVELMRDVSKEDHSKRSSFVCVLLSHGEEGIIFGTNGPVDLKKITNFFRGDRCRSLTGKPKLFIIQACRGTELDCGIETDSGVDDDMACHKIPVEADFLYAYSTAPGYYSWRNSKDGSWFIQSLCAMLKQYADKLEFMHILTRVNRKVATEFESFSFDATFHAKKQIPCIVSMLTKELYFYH
Chain of Cytochrome P450 3A7 (Homo sapiens) (P24462 whole entry, looked up): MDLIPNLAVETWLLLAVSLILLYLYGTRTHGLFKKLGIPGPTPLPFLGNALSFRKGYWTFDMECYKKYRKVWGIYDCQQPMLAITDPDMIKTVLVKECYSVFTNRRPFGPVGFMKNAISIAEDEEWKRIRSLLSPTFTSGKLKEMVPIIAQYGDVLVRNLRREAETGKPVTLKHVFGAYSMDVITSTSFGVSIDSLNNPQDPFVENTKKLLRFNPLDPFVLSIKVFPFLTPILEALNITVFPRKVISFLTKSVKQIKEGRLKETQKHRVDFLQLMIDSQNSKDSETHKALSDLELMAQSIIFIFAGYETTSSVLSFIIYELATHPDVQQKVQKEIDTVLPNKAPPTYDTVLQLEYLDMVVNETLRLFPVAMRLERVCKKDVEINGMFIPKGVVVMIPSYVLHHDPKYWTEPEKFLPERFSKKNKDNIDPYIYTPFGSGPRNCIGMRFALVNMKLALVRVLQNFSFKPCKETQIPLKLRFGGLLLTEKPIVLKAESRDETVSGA

Turning to `CO/N=C(/C1=NOCCO1)c1ccccc1Oc1ncnc(Oc2ccccc2Cl)c1F`, the call in [1], in [2], in assay [3], in assay [5] and in [14] was inactive. Moreover, the AC50 is 13.1 µM (active) in assay [4]; 21.1 µM (active) in assay [6]; 29.5 µM (active) in assay [7]; 25.8 µM (active) in assay [8]; 25.2 µM (active) in assay [9]; 7.94 µM (active) in assay [10]. For the same compound, the AC50 in assay [11] is 14.2 µM (active); in assay [12] it was 30.5 µM (active); in [13], 25.1 µM (active); in [15] it was 0.973 µM (active); in assay [16], 12.4 µM (active); in assay [17] it was 23.3 µM (active). The AC50 in [18] was 19.8 µM (active); in assay [19] it was 20.5 µM (active).
In the case of `CC(C)(C)C(=O)C(Oc1ccc(Cl)cc1)n1cncn1` (configuration not stated), the compound was called inactive in [1], in [2], in [3], in [4], in assay [5] and in assay [9]. The compound was called inactive in assay [14], in assay [20], in assay [15] and in assay [17]. Further, the half-maximal activity concentration (AC50) in assay [6] is 5.18 µM (active); in assay [7], 10.7 µM (active); in [8] it was 15.4 µM (active); in [10] it was 31.1 µM (active); in assay [11], 50 µM (active); in assay [12], 2.67 µM (active). Moreover, the results for the AC50 in assay [16], in assay [18] and in assay [19] were 12.1 µM (active), 50 µM (active) and 30.1 µM (active), respectively.
`CCCCOCN(C(=O)CCl)c1c(CC)cccc1CC`: the compound was called inactive in [1], in assay [2], in [3], in assay [4], in assay [5] and in assay [8]. In addition, the compound was called inactive in assay [9], in assay [10], in assay [14], in [20], in [15] and in [16]. Besides, the compound was classed as inactive in [17], in assay [18] and in [19]. Further, the AC50 is 40 µM (active) in assay [6], 50 µM (active) in assay [7], 50 µM (active) in assay [11] and 27.7 µM (active) in assay [12].

What is called AC50 is the midpoint of the concentration-response curve, whichever way the signal moves.
